# Experimental data from PubChem BioAssay AID743279 (National Center for Advancing Translational Sciences (NCATS), 2014).
# Hit rate of the full screen: of about 360,000 compounds, about 17,000 (4.7%) were called active. Inconclusive results (about 5%) are left out. This is one part of a sample in which actives are shown more often than they occur. Values without a mark were called inactive. No stated cut-off is given here; in the data, active means activity change below about -50%; inconclusive means mostly about -30% to -49%; inactive means weaker than that.
# Test: qHTS for Inhibitors of Inflammasome Signaling: IL-1-beta AlphaLISA Primary Screen
# Conditions: THP-1 LPS/ATP IL-1B secretion, 16 h; at 57.5 µM, stronger effect = lower value
# Outline: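 THP-1 cells pretreated 1 hr with compounds (up to 57.5 uM final), then stimulated with LPS (250 ng/mL final) plus ATP (1.25 mM final); secreted IL-1B measured by AlphaLISA after 16 hr, decreased signal indicating inhibition.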
# On the % scale 0 is the no-effect control and ±100 the full control effect.
row,Compound,activity change
1,COc1ccc(C(=O)N2CCCCC2c2cc(C(=O)Nc3ccccc3)no2)cc1 (stereo not given),-3.11%
2,CCCC(C(=O)N1CCOCC1)N1C(=O)C2C3C=CC(C3)C2C1=O (stereo not given),-7.71%
3,CC(=O)c1cccc(-c2cnc3c(NC=O)cc(-c4ccc(N5CCN(C)CC5)cc4)cn23)c1,108%
4,Cc1ccc(S(=O)(=O)CCC(=O)Nc2nnc(CC(C)C)s2)cc1,-3.21%
5,Cc1ccc(-c2nc3c(C)cc(Br)cn3c2Cc2ccccc2)cc1,58%
6,CC1CN(CCOc2ccccc2[N+](=O)[O-])CC(C)O1 (stereo not given),7.14%
7,CCOc1ccccc1NC(=O)Cn1ncc2ccc([N+](=O)[O-])cc21,10.8%
8,CC1(C(=O)NCC2CCOCC2)Cc2c(-c3cccc(C(N)=O)c3)ccnc2O1 (stereo not given),40.9%
9,COC(=O)N(C)C[C@@H]1OCc2cnnn2CCCC(=O)N([C@@H](C)CO)C[C@@H]1C,1.38%
10,Cc1c(CN2CCC(CO)(CCOc3ccccc3)CC2)[nH]c2ccc(Cl)cc12,-96.7% (active)
11,Cc1cccc(NS(=O)(=O)c2ccc(C)c(C(=O)NCC(c3ccccc3)N(C)C)c2)c1 (stereo not given),-29.1%
12,CCN(C(=O)c1ccc(Br)cc1)c1ccccc1,-9.85%
13,CC(C)(C)c1ccc(C(=O)NNC(=O)Cc2ccccc2)cc1,0.0784%
14,COc1ccc(CCNC2=C(Cl)C(=O)N(Cc3ccccc3)C2=O)cc1OC,-67.7% (active)
15,O=C(NCc1ccccn1)[C@@H]1CCCN1C(=O)[C@@H]1CCCN1C(=O)c1ccccc1,0%
16,CN(Cc1ccccc1)C(=O)COC(=O)/C=C/c1ccc2c(c1)OCO2,-60.4% (active)
17,O=[N+]([O-])/C=C/c1ccc2c(ccn2Cc2ccccc2)c1,-90.5% (active)
18,CCCNC(=O)C1(C)CCCN(Cc2c(C)nn(-c3ccccc3)c2C)C1 (stereo not given),0%
19,COc1ccc(-c2[nH]nc3c2C(c2ccncc2)C(C#N)=C(N)O3)cc1 (stereo not given),0%
20,Cc1ccccc1CN1C(=O)CSCC1(C)C(=O)Nc1c(C)cccc1C (stereo not given),-3.26%

row,Compound,activity change
1,CC(C)CC1C(=O)N(Cc2cn(CC3CCCCC3)nn2)CCS(=O)(=O)N1Cc1ccc(-c2ccc(Cl)cc2)cc1 (stereo not given),-2.11%
2,CCC(C(=O)NC1CCCC1)N(C(=O)c1snc(C(N)=O)c1N)c1ccc2c(c1)OCCO2 (stereo not given),-12.2%
3,COc1ccc(-c2cc(C(=O)Nc3ccccc3O)c3ccccc3n2)cc1,-84.2% (active)
4,CCN(CCCNC(=O)c1ccc2c(c1)NC(=O)CN2C)c1cccc(C)c1,-98.2% (active)
5,COc1cccc(NC(=O)Nc2ccc(F)cc2)c1,-27.3%
6,Cc1cc2c3ccccc3[nH]c(=O)n2n1,-25.1%
7,CC(C)S(=O)(=O)c1csc(NC(=O)Nc2ccc(Cl)cc2)c1Cl,-95.1% (active)
8,CCNC(=O)C1CCCN(C(=O)c2cc(F)ccc2C)CC1 (stereo not given),26.6%
9,Cc1ccc(S(=O)(=O)N(CCc2ccccc2)c2ccc3c(c2)C2CC3CCN2C(=O)OCc2ccccc2)cc1 (stereo not given),-16.8%
10,CC(=O)Nc1ccc(S(=O)(=O)NC(C)C(=O)OCCOc2ccc(F)cc2)cc1 (stereo not given),-84.9% (active)
11,CC(C)C[C@H]1CN([C@@H](Cc2ccccc2)CN2CCC[C@@H]2CN2C(=O)C(=O)NC[C@@H]2Cc2ccc(O)cc2)C(=O)C(=O)N1CCc1ccccc1,0%
12,C[C@@H]1CN([C@H](C)CO)C(=O)CCCn2cc(nn2)CO[C@H]1CN(C)S(C)(=O)=O,-20.6%
13,COc1cc(F)ccc1-c1cc(C(=O)NCC2CCCCC2)[nH]n1,-19.4%
14,Cc1nn(-c2ccccn2)c2c1C(c1ccncc1)C1=C(CC(C)(C)CC1=O)N2 (stereo not given),-7.64%
15,COc1ccc(OC)c(C(=O)c2ccc(Cl)cc2)c1,1.55%
16,COc1ccc(C(=O)N(C)Cc2ccc(OC)c(OC)c2OC)cc1S(=O)(=O)N1CCOCC1,-8.15%
17,Cc1ccc(-c2nc3ccc(Cl)cn3c2Cc2ccccc2)cc1,-3.47%
18,CCCCCn1nnnc1-c1nc2cc3ccccc3cc2[nH]c1=O,1.49%
19,Nc1nc(Nc2ccccc2F)nc(NC2CCCCC2)c1[N+](=O)[O-],-71.1% (active)
20,Cc1ccc(CN2CC(C(=O)N3CCN(S(=O)(=O)c4ccccc4)CC3)CC2=O)cc1 (stereo not given),-19.1%

row,Compound,activity change
1,CCc1nnc(NC(=O)C2CCN(C(=O)c3ccccc3C)CC2)s1,-4.49%
2,Cc1cc(C(=O)NC2CCCc3c2cnn3-c2cccc(C)c2C)c(C)o1 (stereo not given),-7.02%
3,COc1ccc(Cl)cc1-n1c(=S)sc2c(=O)n(-c3ccc(F)cc3)c(SCC(=O)O)nc21,14.4%
4,O=C(CSc1nnc(-c2ccncc2)n1-c1ccc(Cl)cc1)Nc1ccc(C(=O)O)cc1,8.71%
5,CN(C)c1ccc(S(=O)(=O)NCC(=O)NCC2CCCCC2)cc1[N+](=O)[O-],8.52%
6,O=C(COC(=O)CCc1c[nH]c2ccccc12)Nc1cccc(Cl)c1,8.98%
7,NC(=O)CSc1nnc(-c2cccc(S(=O)(=O)N3CCOCC3)c2)o1,-7.22%
8,Cn1ncc([N+](=O)[O-])c1C(=O)Nc1cc(Cl)ccc1Cl,-5.95%
9,OCC(CO)(CO)NCc1ccc(-c2ccccc2)cc1,6.61%
10,Cc1coc2c(O)cc3c(c12)OC1(N2CCCCC2)C(=O)NCCCC31 (stereo not given),-99.3% (active)
11,CNC(=O)c1ccc(CN(C)C(=O)c2cc(C3CC3)nc3c2cnn3C(C)C)cc1,-23.4%
12,CC1C(=O)N(Cc2cn(CC3CCCCC3)nn2)CCS(=O)(=O)N1Cc1ccc(-c2cccc(N(C)C)c2)cc1 (stereo not given),0%
13,CC(C)[C@@H](C(=O)OCC(=O)c1ccc2c(c1)NC(=O)CO2)N1C(=O)c2ccccc2C1=O,25.8%
14,O=C(c1cc(-c2ccc(Cl)s2)nc2ccccc12)N1CCOCC1,-70.8% (active)
15,Cc1cccc(C)c1-n1nnnc1C1(C)CCC(=O)N1CCOc1ccccc1 (stereo not given),33.1%
16,CC1(C)OC(=O)C2=C(C[C@@H](C3CC3)O[C@H]2CCc2cccc(Cl)c2)O1,24.6%
17,Fc1ccccc1COc1ccccc1CNCc1ccncc1,-61.1% (active)
18,CC1(Oc2cccc(F)c2)CCN(Cc2ccccc2OC(F)F)C1 (stereo not given),29.5%
19,CC1(C(=O)NS(=O)(=O)c2cccc(F)c2)CCN1C(=O)c1cccc2ccccc12 (stereo not given),21.3%
20,C=CCC1(CC=C)CCCN1C(=O)c1cc(COc2ccc(-n3cncn3)cc2)on1,-59.7% (active)
